“And” between values parts separate entries of the source, which are not always exact repeats. Identical values can stand only once. The source made the active and inactive calls.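 How the source made its calls, unless noted: active means inhibition at or above 50% relative to wild type and mutant plate controls; inactive means inhibition below 50%.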

Test [1] in a line: inhibitors of mutant huntingtin aggregation, primary screen, imaging, exon1htt(103Q)mCFP cells, high-content imaging (AID 483;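 active means visual image review flags a hit and inhibition of aggregation exceeds 20%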;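 further: compound exposure lasted 3 days before fixation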;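 on nuclei count: percent of the per-plate median nuclei count of sample wells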). The note with it: exon1htt(103Q)mCFP cell line, aggregate imaging, at 2 µM; inhibition of aggregation: stronger effect = higher value; nuclei count: measured here: cell count, toxicity.
Test [2] is described as follows: inhibitors of E-selectin induction by TNFa, primary screen, imaging, HUVEC, immunofluorescence, MLSMR starter and 10KST1 sets (AID 487;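 active means visually confirmed hit in the image check and inhibition above 20%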;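 on inhibition: signal is fraction of cell area covered by stained E-selectin grains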;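 on nuclei count: 100% = median nuclei count of all wells on the same plate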). The note with it: HUVEC TNFalpha-induced E-selectin immunofluorescence imaging, at 2 µM; inhibition: stronger effect = higher value; nuclei count: measured here: cell number, toxicity.
Test [3] is described as follows: DUSP6 inhibitors restoring Erk phosphorylation by chemical complementation, primary imaging in DUSP6-transfected HeLa (AID 609;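 active means compounds giving at least 50% inhibition in the cell-based MKP-3 phosphatase rescue imaging test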;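 on inhibition: phospho-Erk level distribution per well compared with pooled transfected vehicle control wells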). The note with it: HeLa MKP-3 transfected, phospho-Erk imaging KS statistic, at 10 µM, cells stimulated with TPA for 15 min.
Test [4] concerns the target Dual specificity protein phosphatase 6 (Homo sapiens) (UniProt Q16828). Described as above. The note with it: HeLa MKP-3 transfected, phospho-Erk imaging KS statistic; at 10 µM; stronger effect = higher value; cells stimulated with TPA for 15 min.
The target of test [5] is Voltage-gated potassium channel subunit beta-2 (Rattus norvegicus) (UniProt P62483). Kind of test: KvBeta enzyme negative modulators, primary screen, biochemical, NADPH fluorescence (AID 622;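 active means fluorescence slope higher than the sample average by over 3 SD, cut at about -0.22 in these data, passing the limit was not always enough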;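 further: slope of raw intensity against log time taken from 70 to 1610 s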). The note with it: recombinant KvBeta, 4-cyanobenzaldehyde reduction, at 10 µM, stronger effect = higher value.
Test [6] shares this target. Kind of test: KvBeta positive modulators, primary screen, biochemical, NADPH fluorescence (AID 623;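 active means NADPH fluorescence slope more negative than the mean of all samples by about 3 SD, 99.7% confidence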;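 further: fluorescence intensity change per second fitted from 20 to 320 s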). The note with it: Recombinant KvBeta, NADPH fluorescence decrease slope, 10 min; at 10 µM; stronger effect = lower value.
The target in test [7] is Alpha-2C adrenergic receptor (Homo sapiens) (UniProt P18825). Nature of the test: modulators of alpha2C/GIRK thallium flux, primary screen, cell-based, HEK293 alpha2C/GIRK1/2 (AID 624;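 active means fluorescence slope after compound addition differing from the mean of all screened samples at 99.7% confidence, in either direction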;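 further: slope of fluorescence ratio to pre-addition baseline per second over 15 to 24 s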). The note with it: thallium flux BTC fluorescence, at 10 µM, actives lie on both sides.
A short description of test [8]: inhibitors of larval lipid processing in zebrafish, primary screen, whole organism, PED6 fluorescence, gall bladder and intestine (AID 686;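 active means a full or partial loss of lipid-probe fluorescence in the fish gall bladder, intestine or both, judged by eye; inactive means no fluorescence loss, or compound toxic to the fish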;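 further: larvae 5 to 7 days old with five fish per well; signal comes from phospholipase A2 cleavage of quenched PED6 carried via bile; overnight exposure to compound and PED6 before scoring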). The note with it: Zebrafish larvae PED6 lipid processing, fluorescence scoring; screened at 20 µM (by protocol).
Test [9] is described as follows: inhibitors of Chlamydomonas gravitaxis, primary screen, whole organism, Chlamydomonas reinhardtii, WT vs cilia-less mutant, absorbance, 96-well (AID 463189).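 Further: 0% = wild type cc124 cells in DMSO and 100% = ciliumless bld1 mutant cells.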 The note with it: OD600 absorbance, 2 days, at 10 µM, stronger effect = higher value.
The nature of test [10]: inhibitors of Sendai virus-induced IRF3 signaling, primary screen, TLR/RLR signaling modifier project, cell-based, Sendai virus stimulus, luciferase, 10K MLSCN set (AID 602276;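 active means inhibition at or above 50% at 10 µM; inactive means inhibition below 50%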;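 further: firefly luciferase from ISG56 promoter only with Renilla not read in this screen; 0% = Sendai virus plus DMSO and 100% = medium plus DMSO without virus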). The note with it: HEK293 RL24 IRF3 luciferase reporter, at 10 µM, stronger effect = higher value. A general note: In a reporter assay the amount or activity of a reporter protein is the signal.
A short description of test [11]: inhibitors of poly I:C-induced TLR3 signaling, primary screen, cell-based, poly I:C stimulus, luciferase, 10K MLSCN set (AID 602277;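 active means inhibition of the reporter signal at or above 50%; inactive means inhibition below 50%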). The note with it: HEK293-TLR3 RL24 IRF3 luciferase reporter, at 10 µM, stronger effect = higher value.
Test [12] addresses Muscarinic acetylcholine receptor M4 (Homo sapiens) (UniProt P08173). Kind of test: compounds altering M4/GIRK thallium flux, either direction, primary screen, M4 allosteric agonist project, cell-based, HEK293 M4/GIRK, BTC-AM (AID 625;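 active means fluorescence slope after compound addition differing from the mean of all tested samples at 99.7% confidence, mostly higher but some lower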;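 further: thallium influx through GIRK channels coupled to M4 in HEK293 cells with BTC-AM dye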). The note with it: at 10 µM, actives lie on both sides.
Setting [13] is: measured here: cell density z-score.
Setting [14] is: measured here: nuclear c-Myc green intensity z-score.
Where [15] appears, read: measured here: nuclear pErk red intensity z-score, stronger effect = higher value.

Dual specificity protein phosphatase 6 (Homo sapiens), sequence (Q16828 whole entry, looked up): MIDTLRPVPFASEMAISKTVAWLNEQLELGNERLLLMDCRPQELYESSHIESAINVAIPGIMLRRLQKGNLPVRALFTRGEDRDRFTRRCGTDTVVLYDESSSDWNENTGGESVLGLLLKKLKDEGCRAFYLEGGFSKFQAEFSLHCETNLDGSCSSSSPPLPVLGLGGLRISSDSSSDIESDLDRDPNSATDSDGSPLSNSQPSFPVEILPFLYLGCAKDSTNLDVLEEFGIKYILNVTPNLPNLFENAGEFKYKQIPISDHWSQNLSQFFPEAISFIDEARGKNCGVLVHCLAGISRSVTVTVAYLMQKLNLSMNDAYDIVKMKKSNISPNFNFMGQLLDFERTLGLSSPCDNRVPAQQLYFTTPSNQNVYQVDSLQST
Voltage-gated potassium channel subunit beta-2 (Rattus norvegicus), sequence (P62483 whole entry, looked up): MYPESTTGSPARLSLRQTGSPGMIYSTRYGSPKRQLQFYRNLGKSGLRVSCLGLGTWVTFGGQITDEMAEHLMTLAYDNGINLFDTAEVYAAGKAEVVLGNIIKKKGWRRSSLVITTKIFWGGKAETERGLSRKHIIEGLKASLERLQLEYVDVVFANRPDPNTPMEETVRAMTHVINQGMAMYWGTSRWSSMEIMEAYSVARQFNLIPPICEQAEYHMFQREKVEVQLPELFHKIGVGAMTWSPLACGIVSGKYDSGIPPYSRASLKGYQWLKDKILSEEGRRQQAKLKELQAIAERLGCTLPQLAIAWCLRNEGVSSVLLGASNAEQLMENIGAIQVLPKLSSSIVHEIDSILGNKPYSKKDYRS
Muscarinic acetylcholine receptor M4 (Homo sapiens), sequence (P08173 whole entry, looked up): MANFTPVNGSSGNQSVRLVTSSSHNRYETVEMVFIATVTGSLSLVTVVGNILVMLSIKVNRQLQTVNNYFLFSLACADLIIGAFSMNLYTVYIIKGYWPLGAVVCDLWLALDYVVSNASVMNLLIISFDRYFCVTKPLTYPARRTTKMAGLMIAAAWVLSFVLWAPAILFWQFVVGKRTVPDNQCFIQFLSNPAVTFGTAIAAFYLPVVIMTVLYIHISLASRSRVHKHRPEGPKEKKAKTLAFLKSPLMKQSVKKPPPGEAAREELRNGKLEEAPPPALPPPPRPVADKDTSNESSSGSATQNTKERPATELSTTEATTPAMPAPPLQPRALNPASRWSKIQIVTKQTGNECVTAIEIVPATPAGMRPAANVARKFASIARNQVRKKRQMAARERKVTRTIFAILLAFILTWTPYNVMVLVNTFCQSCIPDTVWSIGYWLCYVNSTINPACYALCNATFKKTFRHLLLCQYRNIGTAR
Alpha-2C adrenergic receptor (Homo sapiens), sequence (P18825 whole entry, looked up): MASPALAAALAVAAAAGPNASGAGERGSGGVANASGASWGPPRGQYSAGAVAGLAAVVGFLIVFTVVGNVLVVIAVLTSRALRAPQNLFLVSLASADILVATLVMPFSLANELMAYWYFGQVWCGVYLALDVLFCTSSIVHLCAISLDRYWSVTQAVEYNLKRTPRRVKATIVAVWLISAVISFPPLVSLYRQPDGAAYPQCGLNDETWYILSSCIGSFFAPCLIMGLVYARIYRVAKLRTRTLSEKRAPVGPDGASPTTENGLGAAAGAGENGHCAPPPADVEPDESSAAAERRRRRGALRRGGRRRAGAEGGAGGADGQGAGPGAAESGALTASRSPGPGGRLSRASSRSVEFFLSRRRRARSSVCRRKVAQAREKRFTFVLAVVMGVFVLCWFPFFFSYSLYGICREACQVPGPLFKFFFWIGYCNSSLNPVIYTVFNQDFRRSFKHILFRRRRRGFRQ

By inhibition is commonly meant the change of the read-out against control, counted positive when it falls. On to `O=C(O)CCC(=O)Nc1ccc(S(=O)(=O)Nc2nccs2)cc1`, for which the inhibition of aggregation in [1] is -13.3% (inactive). Further, the nuclei count came out at 93.6% in test [1] and 110% in test [2]. The inhibition in test [2] is -59.2% (inactive); in [4], 1.38% (inactive); in [9], 5.01% (inactive); in test [10] it was 21.6% (inactive); in test [11] it was 37.7% (inactive). Also, the z-score in test [3] (setting [13]) was -1.01; in test [3] (setting [14]) it was 2.12; in test [3] (setting [15]), 1.88. The fluorescence slope in test [5] is -0.504 (inactive). The NADPH fluorescence slope in test [6] was -5.7e-05 (inactive). Also, the slope in [7] is 0.00423 (inactive). Moreover, the result in test [8] was inactive.
On to `Oc1oc(-c2ccccc2)nc1C=NCc1ccncc1`, for which the inhibition was 5.8% (inactive) in test [2], 13.2% (inactive) in test [4] and -10.3% (inactive) in [9]. Also, the nuclei count in test [2] worked out at 104%. Besides, the z-score in test [3] (setting [13]) is 0.0106; in test [3] (setting [14]), -0.425; in [3] (setting [15]) it was 0.0699. Besides, the fluorescence slope was -0.353 (inactive) in [5] and 0.00715 (inactive) in test [12]. In addition, the NADPH fluorescence slope in test [6] was 7.6e-07 (inactive). For the same compound, the compound was classed as inactive in test [8].
On to `COc1ccc([C@@H]2Sc3ccccc3N(CCN(C)C)C(=O)[C@@H]2OC(C)=O)cc1`, for which the inhibition in test [2] was -27.1% (inactive); in [4], -4.44% (inactive); in [9] it was 4.06% (inactive) and -15.6% (inactive); in test [10], 16.3% (inactive); in test [11] it was 35.5% (inactive). This compound yielded a nuclei count in test [2] of 104%. In addition, the z-score is 0.794 in test [3] (setting [13]), -1.47 in [3] (setting [14]) and 0.473 in test [3] (setting [15]). Besides, the fluorescence slope in test [5] was -0.507 (inactive). In addition, the NADPH fluorescence slope in [6] was -7.4e-05 (inactive). Moreover, in test [7], the slope is 0.00609 (inactive). Also, in [8], the compound was classed as inactive.
As for `CCN(CC)CCNC(=O)c1ccc(N)cc1`, the inhibition was -57.1% (inactive) in [2]; 3.59% (inactive) in test [4]; 3.94% (inactive) and 1.02% (inactive) in test [9]; -2.32% (inactive) in test [10]; 3.63% (inactive) in test [11]. In test [2], this compound returned a nuclei count of 133%. Further, the z-score in [3] (setting [13]) is 1.09; in [3] (setting [14]), -0.602; in test [3] (setting [15]) it was -0.833. The fluorescence slope in test [5] is -0.52 (inactive). Also, the NADPH fluorescence slope in [6] is -0.000102 (inactive). Besides, in test [7], the slope is 0.00563 (inactive). Further, the compound was called inactive in [8].
In the case of `CCOC(=O)c1ccc(CSc2ncn[nH]2)o1`, the values for the inhibition in [2], in test [4] and in [9] were -61.8% (inactive), 17% (inactive) and 10.3% (inactive), respectively. In [2], this compound displayed a nuclei count of 156%. The z-score in test [3] (setting [13]) is 0.633; in test [3] (setting [14]), -0.893; in test [3] (setting [15]), -0.304. Further, the fluorescence slope in test [5] was -0.407 (inactive); in test [12], 0.00583 (inactive). The NADPH fluorescence slope in test [6] is -3.4e-05 (inactive). Also, the result in test [8] was inactive.
`COc1cccc(N2CCN(c3ncnc4c3[nH]c3ccccc34)CC2C)c1` (stereo not given): the figures for the inhibition in test [2], in [4] and in test [9] were 72.8% (inactive), -7.93% (inactive) and 57% (active), respectively. This compound also returned a nuclei count in test [2] of 102%. Further, the z-score in test [3] (setting [13]) was -0.905; in [3] (setting [14]), -0.691; in [3] (setting [15]), 2.95. For the same compound, the fluorescence slope in test [5] is -0.41 (inactive); in test [12], 0.00483 (inactive). For the same compound, the NADPH fluorescence slope in [6] was -8e-06 (inactive). Besides, the compound was called inactive in test [8].
Regarding `CN(C)CCCN1c2ccccc2CCc2ccccc21`, the inhibition in test [2] was -9.2% (inactive); in [4], -12.3% (inactive); in [9], -3.09% (inactive) and 37.3% (inactive); in test [10], -11.2% (inactive); in [11], 5.17% (inactive). In test [2], this compound gave a nuclei count of 128%. The z-score was -0.894 in [3] (setting [13]), -0.347 in test [3] (setting [14]) and 2.03 in test [3] (setting [15]). For the same compound, in [5], the fluorescence slope is -0.545 (inactive). Moreover, in test [6], the NADPH fluorescence slope is -3.3e-05 (inactive). The slope in [7] is 0.00498 (inactive). The compound was called inactive in [8].
Consider `COc1cc(C(=O)Nc2ccccn2)cc(OC)c1OC`, for which the figures for the inhibition in [2], in [4] and in [9] were -234% (inactive), -2.07% (inactive) and 6.27% (inactive), respectively. Besides, in test [2], the nuclei count was 165%. Further, the results for the z-score in [3] (setting [13]), in [3] (setting [14]) and in test [3] (setting [15]) were -0.193, -1.03 and 0.79, respectively. For the same compound, the fluorescence slope in [5] is -0.398 (inactive); in [12], 0.00377 (inactive). Moreover, in test [6], the NADPH fluorescence slope is -5.6e-05 (inactive). Further, the compound was called inactive in [8].
Turning to `O=C(CCN1CCCC1Cc1ccccc1)c1ccc2c(c1)OCCO2` (stereo not given), the inhibition in test [2] was -106% (inactive); in [4], 1.75% (inactive); in [9], 7.98% (inactive). The same compound returned a nuclei count in [2] of 162%. In addition, the z-score in [3] (setting [13]) is -1.44; in test [3] (setting [14]), -1.2; in [3] (setting [15]), 0.369. Besides, the fluorescence slope in test [5] was -0.423 (inactive); in test [12] it was 0.00498 (inactive). Further, the NADPH fluorescence slope in [6] was -6.5e-05 (inactive). In addition, the compound was classed as inactive in test [8].
In the case of `COc1ccc(-c2coc3cc(O)cc(O)c3c2=O)cc1`, the inhibition of aggregation in test [1] is 9.1% (inactive). The compound also had a nuclei count in [1] of 116%. Besides, the z-score in test [3] (setting [13]) was -0.996; in test [3] (setting [14]), 0.921; in test [3] (setting [15]) it was 0.72. The inhibition in test [4] was 10.2% (inactive); in test [9], -12.4% (inactive); in [10], -90.2% (inactive); in [11], -200% (inactive). Further, the fluorescence slope in test [5] is -0.544 (inactive). Further, the NADPH fluorescence slope in [6] is -4.1e-06 (inactive). Moreover, the slope in test [7] was 0.00576 (inactive). Besides, the outcome in [8] was inactive.
With `CCOC(=O)C(OC(=O)c1sc(=S)n(C)c1C)C(C)=O` (stereo not given), the inhibition in [2] was -34.4% (inactive); in test [4] it was 7.48% (inactive); in test [9], 63.7% (active). In test [2], this compound showed a nuclei count of 86.4%. The z-score in [3] (setting [13]) is 0.548; in test [3] (setting [14]), -0.227; in test [3] (setting [15]), -0.266. Also, the fluorescence slope is -0.553 (inactive) in [5] and 0.00794 (inactive) in test [12]. The NADPH fluorescence slope in [6] is -3.9e-05 (inactive). The outcome in test [8] was inactive.
Turning to `CCC(NC(=O)Nc1nnc(C(F)(F)F)s1)(C(F)(F)F)C(F)(F)F`, the inhibition in [2] is -242% (inactive); in test [4] it was 18.4% (inactive); in test [9], 9.74% (inactive). In [2], the nuclei count amounted to 141%. Besides, the z-score in test [3] (setting [13]) is 0.851; in test [3] (setting [14]), -0.831; in test [3] (setting [15]), 0.704. Further, the fluorescence slope was -0.449 (inactive) in test [5] and 0.00231 (inactive) in test [12]. In test [6], the NADPH fluorescence slope is -4.2e-05 (inactive). For the same compound, the outcome in test [8] is “inactive; toxic”.
Regarding `O=C(O)c1ccc(COCC(F)(F)C(F)F)o1`, the inhibition in test [2] is -92.5% (inactive); in test [4], 5.26% (inactive); in test [9], 25% (inactive). Besides, the nuclei count in test [2] amounted to 150%. Also, the figures for the z-score in test [3] (setting [13]), in test [3] (setting [14]) and in test [3] (setting [15]) were -0.0306, -1.01 and 0.623, respectively. The fluorescence slope in test [5] is -0.428 (inactive). Moreover, the NADPH fluorescence slope in test [6] was -0.000116 (inactive). Moreover, in [7], the slope is 0.00477 (inactive). Besides, the call in test [8] was inactive.

Values taken from PubChem BioAssay.
